{"source": "ChEMBL document CHEMBL1157539", "about": "“Thousands of chemical starting points for antimalarial lead identification” (Nature, 2010)", "data": [{"tested_on": "HepG2", "assay": "GSK_TCMDC: Percent inhibition of human HepG2 cell line. Test compounds present at 10uM.", "assay_type": "functional", "units": {"Inhibition": "%"}, "values": [{"molecule": "CC(C)(C)c1cc(CN2CCN(Cc3ccccc3)CC2)cc(C(C)(C)C)c1O", "Inhibition": 9}, {"molecule": "CS(=O)(=O)CCNc1cc(N2CCc3ncnc(Nc4ccc(OCc5cccc(F)c5)c(Cl)c4)c3C2)ncn1", "Inhibition": 0}, {"molecule": "Br.CC1(C)NC(N)=NC(=N)N1OCCc1ccccc1", "Inhibition": 70}, {"molecule": "Cc1c(Cl)cccc1S(=O)(=O)Nc1ccc(CCN2CCC(N)CC2)cc1.Cl", "Inhibition": 23}, {"molecule": "CNC(=O)c1cc(Nc2nnc(-c3ccc(C)c(S(=O)(=O)NC4CCCCC4)c3)c3ccccc23)ccc1OC", "Inhibition": 0}, {"molecule": "CS(=O)(=O)c1ccc(-c2nc(NCC3CCCCC3)cc(C(F)(F)F)n2)cc1", "Inhibition": 0}, {"molecule": "COc1ccc(-n2ccnc2SCC(=O)Nc2cc(Cl)ccc2OC)c(OC)c1", "Inhibition": 0}, {"molecule": "Cl.N=C(N)NN=Cc1ccc2c(c1)Cc1ccccc1-2", "Inhibition": 72}, {"molecule": "Clc1ccc2nnc(-c3c(Cl)cccc3Cl)n2n1", "Inhibition": 29}, {"molecule": "Cc1cc(=NN=Cc2ccccc2Cl)c2ccccc2[nH]1", "Inhibition": 0}, {"molecule": "CCOC(=O)Nc1cc(-c2csc(N=C(N)N)n2)cc([N+](=O)[O-])c1", "Inhibition": 12}, {"molecule": "Cc1csc(-c2nc(NCCc3c(C)noc3C)ncc2-c2ccsc2)n1", "Inhibition": 6}, {"molecule": "CCc1ccnc2c(N3CCCC3=O)cc(C(=O)N[C@@H](Cc3ccccc3)[C@H](O)CNC3CCOCC3)cc12.O=CO", "Inhibition": 2}, {"molecule": "Cc1cccc(Cn2nc(-c3ccccc3)c(N3CCCCC3)cc2=O)c1", "Inhibition": 29}, {"molecule": "CN(C)CCOc1cc(NC(=O)Nc2ccc(-c3ccccc3)cc2Cl)ccc1I", "Inhibition": 25}, {"molecule": "CC(C)(CNC(=O)C1CCN(Cc2ccc(Cl)cc2)CC1)c1nc(-c2ccc(Cl)c(O)c2)c(-c2ccncc2)[nH]1.Cl", "Inhibition": 36}]}]}
